# Inconclusive results are not listed. A call without a number means that no potency is given here. Active and inactive are the calls of the source. Calls follow the shape of the dose curve; as a rule, active = well fitted inhibition curve with a large enough effect; inconclusive = small, poorly fitted or top-dose-only effect; inactive = flat fitted curve, though single readings scatter.
# Biological target: Calcium and integrin-binding protein 1 (Homo sapiens) (UniProt Q99828)
# Assay: Primary qHTS for Identification of Calcium Integrin Binding Protein 1 (CIB1) Competitor (AID 1508620);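 also: GST tagged CIB1 binding a fluorescein labelled alphaIIb integrin peptide tracer; top concentration of the series differs between compounds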
# Conditions: CIB1-GST / FITC-alphaIIb peptide fluorescence polarization; series mostly up to 114 µM
# Summary of the method: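 CIB1-GST (1 uM final) and compound incubated 15 min at room temperature before adding FITC-alphaIIb peptide tracer (100 nM final). Competition for binding read by fluorescence polarization (ex 480, em 540) after another 15 min at room temperature.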
# Calcium and integrin-binding protein 1 (Homo sapiens), sequence (Q99828 whole entry, looked up): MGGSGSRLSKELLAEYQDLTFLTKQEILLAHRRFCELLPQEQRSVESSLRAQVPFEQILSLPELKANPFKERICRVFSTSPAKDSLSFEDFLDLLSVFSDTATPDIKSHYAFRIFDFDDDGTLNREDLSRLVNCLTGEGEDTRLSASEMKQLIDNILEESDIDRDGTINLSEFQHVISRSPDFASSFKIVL
row,Compound,Potency
1,COC(=O)CCc1cc2ccoc2c(OC)c1O[C@@H]1O[C@H](CO)[C@@H](O)[C@H](O)[C@H]1O,inactive
2,C=C1CCC2C(C)(C)C(O)CCC2(C)C1CCC(C)CCOC(C)=O (configuration not stated),inactive
3,CS(=O)(=O)c1ccc([C@H](CC2CCCC2)C(=O)Nc2nccs2)cc1,inactive
4,Cn1c(=O)n(-c2ccc(C(C)(C)C#N)cc2)c2c3cc(C#Cc4cccnc4)ccc3ncc21,inactive
5,O=C(Nc1nc2ccccc2n1CCc1ccccc1)c1ccccc1,inactive
6,CC(Oc1ccc2[nH]nc(/C=C/c3cnn(CCO)c3)c2c1)c1c(Cl)cncc1Cl (configuration not stated),inactive
7,CC(C)=CC/C=C(\C)[C@H]1CC[C@]2(C)[C@@H]1[C@H](O)C[C@@H]1[C@@]3(C)CC[C@H](O)C(C)(C)[C@@H]3[C@@H](O[C@@H]3O[C@H](CO)[C@@H](O)[C@H](O)[C@H]3O)C[C@]12C,inactive
8,CN(C)C/C=C/C(=O)Nc1cc2c(Nc3ccc(F)c(Cl)c3)ncnc2cc1OC1CCOC1 (configuration not stated),inactive
9,CC(C)[C@@](C)(O)[C@@H]1CN(c2nc(-c3[nH]nc4ncccc34)c(F)cc2Cl)CCN1,inactive
10,Cc1c[nH]c2nccc(Oc3c(F)cc(Nc4cc(Cl)nc(N)n4)cc3F)c12,inactive
11,C=C1C(O)C(O)C2(CC3C(C)=CCC4C(C)(CO)CCCC34C)OC2C1O (configuration not stated),inactive
12,CO[C@H]1C[C@@H]2CC[C@@H](C)[C@@](O)(O2)C(=O)C(=O)N2CCCC[C@H]2C(=O)O[C@H]([C@H](C)C[C@@H]2CC[C@H](n3cnnn3)[C@H](OC)C2)CC(=O)[C@H](C)/C=C(\C)[C@@H](O)[C@@H](OC)C(=O)[C@H](C)C[C@H](C)/C=C/C=C/C=C/1C,inactive
13,C=C(C(=O)OC)C1C(O)CC2(C)C(=O)CCC(O)(CO)C2C1O (configuration not stated),inactive
14,CC(=O)N[C@H]1[C@H](O[C@H]2CC[C@@]3(C)C(CC[C@]4(C)C3CC=C3[C@@H]5CC(C)(C)CC[C@]5(C(=O)OC5OCC(O)C(O)C5O)CC[C@]34C)C2(C)C)O[C@H](COC2OC(C)C(O)C(OC3OC(C)C(O)C(O)C3O)C2O)[C@@H](O)[C@@H]1O (some centres not stated),inactive
15,CC(O)/C=C/C1C(C)C(O[C@@H]2O[C@H](CO)[C@@H](O)[C@H](O)[C@H]2O)C(O)CC1(C)C (some centres not stated),inactive
16,C[C@H](O)[C@H](O)/C=C/c1cccc(O)c1CO,inactive
17,COC(=O)C1(C)c2[nH]c3ccccc3c2CCN1C(=O)CCl (configuration not stated),inactive

# Reference: PubChem BioAssay (NCATS)
